# According to PubChem BioAssay (EPA / NIEHS):
# Active and inactive are the calls of the source. How the source made its calls: active means hit-call score of the fitted dose curve at least 0.9, where 1 is the maximum; inactive means score below 0.9.
# Columns and labels:
# Conditions in all cases: mRNA level, 48 h; actives raise or lower the signal
# [1] = read-out: Intercellular Adhesion Molecule 1 (ICAM1), ICAM1 (gene 3383); experiment: LTEA_HepaRG_ICAM1: Life Technologies and Expression Analysis (LTEA) Assay for Intercellular Adhesion Molecule 1 (ICAM1) using HepaRG (AID 2283507)
# How it was run: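 Readout is qRT-PCR mRNA level, normalized to three housekeeping genes and fitted bidirectionally against 0.5% DMSO vehicle. Human HepaRG cultures received compound for 48 h, top concentration 100 uM with half-log dilutions.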
# [2] = read-out: Insulin-like growth factor-binding protein 1 (IGFBP1), IGFBP1 (gene 3484); experiment: LTEA_HepaRG_IGFBP1: Life Technologies and Expression Analysis (LTEA) Assay for Insulin-like growth factor-binding protein 1 (IGFBP1) using HepaRG (AID 2283508)
# How it was run: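 Thawed HepaRG cells are plated for 48 h, switched to serum-free induction medium, then dosed in duplicate for another 48 h (100 uM top, half-log steps). Lysates in RLT go to qRT-PCR, and gain or loss of signal is fitted relative to vehicle.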
# [3] = read-out: Interleukin 6 (IL6), IL6 (gene 3569); experiment: LTEA_HepaRG_IL6: Life Technologies and Expression Analysis (LTEA) Assay for Interleukin 6 (IL6) using HepaRG (AID 2283509)
# How it was run: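 qRT-PCR read-out of IL6 transcript, normalized to three housekeeping genes, after 48 h chemical exposure of HepaRG cells; 8-point half-log series, top 100 uM, 0.5% DMSO vehicle. Bidirectional curve fitting against DMSO baseline.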
# [4] = read-out: Interleukin 6 Receptor (IL6R), IL6R (gene 3570); experiment: LTEA_HepaRG_IL6R: Life Technologies and Expression Analysis (LTEA) Assay for Interleukin 6 Receptor (IL6R) using HepaRG (AID 2283510);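 on AC50: differentiated human HepaRG liver cells in serum-free induction medium; TaqMan qRT-PCR signal normalized to ACTB GAPDH and POLR2A housekeeping genes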
# How it was run: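 HepaRG, 48 h exposure, 8-pt half-log series, top 100 uM, 0.5% DMSO vehicle, duplicates. Read-out: TaqMan qRT-PCR of IL6R transcript, housekeeping-gene normalized. Gain or loss fitted relative to DMSO baseline.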
# [5] = read-out: Potassium channel subfamily K member 1 (KCNK1), KCNK1 (gene 3775); experiment: LTEA_HepaRG_KCNK1: Life Technologies and Expression Analysis (LTEA) Assay for Potassium channel subfamily K member 1 (KCNK1) using HepaRG (AID 2283511)
# How it was run: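 HepaRG, 48 h exposure, 8-pt half-log series top 100 uM, 0.5% DMSO vehicle, duplicates. Readout: KCNK1 transcript by qRT-PCR (Fluidigm array), housekeeping-normalized; bidirectional curve fit relative to DMSO baseline.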
# [6] = read-out: Keratin 19 (KRT19), KRT19 (gene 3880); experiment: LTEA_HepaRG_KRT19: Life Technologies and Expression Analysis (LTEA) Assay for Keratin 19 (KRT19) using HepaRG (AID 2283512)
# How it was run: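 KRT19 transcript levels, measured by Fluidigm qRT-PCR against three housekeeping genes, are fitted for gain or loss of signal relative to DMSO. Human HepaRG cells receive test chemicals (top 100 uM, half-log steps, 0.5% DMSO) for 48 hours.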
# [7] = read-out: JUN Transcription Factor, JUN (gene 3725); experiment: LTEA_HepaRG_JUN: Life Technologies and Expression Analysis (LTEA) Assay for JUN Transcription Factor using HepaRG (AID 2283513)
# How it was run: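 HepaRG, 48 h exposure, 8-pt half-log series top 100 uM, 0.5% DMSO, duplicate. JUN mRNA by qRT-PCR (Fluidigm), housekeeping-normalized (ACTB/GAPDH/POLR2A); bidirectional curve fit vs DMSO baseline.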
# [8] = read-out: Lipase C (LIPC), LIPC (gene 3990); experiment: LTEA_HepaRG_LIPC: Life Technologies and Expression Analysis (LTEA) Assay for Lipase C (LIPC) using HepaRG (AID 2283514)
# How it was run: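 HepaRG, 48 h exposure, 8-pt half-log series from 100 uM in 0.5% DMSO, duplicates. Readout: LIPC mRNA by Fluidigm qRT-PCR, housekeeping-normalized (ACTB/GAPDH/POLR2A). Gain or loss fitted bidirectionally against DMSO baseline.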
# [9] = read-out: Lipoprotein lipase (LPL), LPL (gene 4023); experiment: LTEA_HepaRG_LPL: Life Technologies and Expression Analysis (LTEA) Assay for Lipoprotein lipase (LPL) using HepaRG (AID 2283515)
# How it was run: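 HepaRG, 48 h exposure, 8-pt half-log dilutions from 100 uM, 0.5% DMSO vehicle, duplicates; qRT-PCR (Fluidigm array) of LPL mRNA vs housekeeping genes; bidirectional curve fit relative to DMSO baseline.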
# [10] = read-out: MicroRNA 122 (MIR122), gene 406906; experiment: LTEA_HepaRG_MIR122: Life Technologies and Expression Analysis (LTEA) Assay for MicroRNA 122 (MIR122) using HepaRG (AID 2283516); further: the transcript read is the microRNA miR-122
# How it was run: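 qRT-PCR read-out (TaqMan, Fluidigm array), normalized to three housekeeping genes; HepaRG cells dosed 48 h at 8 concentrations up to 100 uM in 0.5% DMSO, duplicate; gain or loss fitted against DMSO baseline.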
Compound,outcome [1],outcome [2],outcome [3],outcome [4],outcome [5],outcome [6],outcome [7],outcome [8],outcome [9],outcome [10],AC50 [8],AC50 [4],AC50 [6],AC50 [10],AC50 [2],AC50 [9],AC50 [1],AC50 [3],AC50 [5]
Cc1nn(-c2cc(NS(C)(=O)=O)c(Cl)cc2Cl)c(=O)n1C(F)F,inactive,inactive,inactive,inactive,inactive,inactive,inactive,inactive,inactive,inactive,–,–,–,–,–,–,–,–,–
COP(=O)(OC)SCn1c(=O)oc2cc(Cl)cnc21,inactive,inactive,inactive,inactive,inactive,inactive,inactive,–,inactive,inactive,79.1 µM (active),–,–,–,–,–,–,–,–
CNC(=O)ON=C(C)SC,inactive,inactive,inactive,inactive,inactive,inactive,inactive,inactive,inactive,inactive,–,–,–,–,–,–,–,–,–
O=c1ccc(=O)[nH][nH]1,inactive,inactive,inactive,inactive,inactive,inactive,inactive,inactive,inactive,inactive,–,–,–,–,–,–,–,–,–
Cc1cc(C2CC2)nc(Nc2ccccc2)n1,inactive,inactive,inactive,–,inactive,–,inactive,inactive,inactive,inactive,–,50 µM (active),22.9 µM (active),–,–,–,–,–,–
CSc1nc(NC(C)C)nc(NC(C)C)n1,inactive,inactive,inactive,inactive,inactive,inactive,inactive,inactive,inactive,–,–,–,–,50 µM (active),–,–,–,–,–
Nc1c(Cl)cc([N+](=O)[O-])cc1Cl,inactive,–,inactive,–,inactive,–,inactive,–,–,–,75.3 µM (active),28.2 µM (active),6.97 µM (active),50 µM (active),23.7 µM (active),15.5 µM (active),–,–,–
CCNc1nc(Cl)nc(NC(C)(C)C#N)n1,inactive,inactive,inactive,inactive,inactive,–,inactive,inactive,inactive,inactive,–,–,–,–,–,–,–,–,–
CC(C1CC1)C(O)(Cn1cncn1)c1ccc(Cl)cc1 (stereo unspecified),inactive,inactive,inactive,inactive,inactive,inactive,inactive,inactive,inactive,inactive,–,–,–,–,–,–,–,–,–
CCOC(=O)COc1cc(-c2nn(C)c(OC(F)F)c2Cl)c(F)cc1Cl,inactive,inactive,inactive,inactive,inactive,inactive,inactive,inactive,inactive,inactive,–,–,–,–,–,–,–,–,–
CCOP(=O)(OCC)Oc1cc(C)nc(C(C)C)n1,inactive,inactive,inactive,inactive,inactive,inactive,inactive,inactive,inactive,inactive,–,–,–,–,–,–,–,–,–
CC(C)=CC1C(C(=O)OCN2C(=O)C3=C(CCCC3)C2=O)C1(C)C (stereo unspecified),inactive,inactive,inactive,inactive,inactive,inactive,inactive,inactive,inactive,inactive,–,–,–,–,–,–,–,–,–
CCc1cnc(C2=NC(C)(C(C)C)C(=O)N2)c(C(=O)O)c1 (stereo unspecified),inactive,inactive,inactive,inactive,inactive,inactive,inactive,inactive,inactive,inactive,–,–,–,–,–,–,–,–,–
CCCCSP(=O)(SCCCC)SCCCC,inactive,–,inactive,inactive,inactive,–,inactive,–,–,inactive,83.6 µM (active),–,1.7 µM (active),–,64.2 µM (active),68.5 µM (active),–,–,–
CNC(=O)ON=C(SC)C(=O)N(C)C,inactive,inactive,inactive,inactive,inactive,inactive,inactive,inactive,–,inactive,–,–,–,–,–,0.289 µM (active),–,–,–
Cc1ccn2nc(S(=O)(=O)Nc3c(F)cccc3F)nc2n1,inactive,inactive,inactive,inactive,inactive,inactive,inactive,inactive,inactive,inactive,–,–,–,–,–,–,–,–,–

Compound,outcome [1],outcome [2],outcome [3],outcome [4],outcome [5],outcome [6],outcome [7],outcome [8],outcome [9],outcome [10],AC50 [8],AC50 [4],AC50 [6],AC50 [10],AC50 [2],AC50 [9],AC50 [1],AC50 [3],AC50 [5]
C#CC(C)(C)NC(=O)c1cc(Cl)cc(Cl)c1,inactive,inactive,inactive,–,inactive,–,inactive,inactive,inactive,inactive,–,–,11.8 µM (active),–,–,–,–,–,–
FC(F)C(F)(F)OCC(Cn1cncn1)c1ccc(Cl)cc1Cl (stereo unspecified),–,–,–,inactive,–,inactive,inactive,–,–,–,49.8 µM (active),–,–,59.2 µM (active),31.4 µM (active),31.3 µM (active),31.9 µM (active),78.5 µM (active),66.8 µM (active)
C#CCC1=C(C)C(OC(=O)C2C(C=C(C)C)C2(C)C)CC1=O (stereo unspecified),inactive,inactive,inactive,inactive,inactive,inactive,inactive,inactive,inactive,inactive,–,–,–,–,–,–,–,–,–
CCCSP(=O)(OCC)Oc1ccc(Br)cc1Cl (stereo unspecified),inactive,inactive,inactive,inactive,inactive,inactive,inactive,inactive,inactive,inactive,–,–,–,–,–,–,–,–,–
CN(C)C(=O)Nc1cccc(C(F)(F)F)c1,inactive,inactive,inactive,inactive,inactive,inactive,inactive,–,inactive,inactive,50 µM (active),–,–,–,–,–,–,–,–
CON=C(C(=O)OC)c1ccccc1CON=C(C)c1cccc(C(F)(F)F)c1,inactive,inactive,inactive,inactive,inactive,inactive,inactive,inactive,inactive,inactive,–,–,–,–,–,–,–,–,–
C[N+]1(C)CCCCC1,inactive,inactive,inactive,inactive,inactive,inactive,inactive,inactive,inactive,inactive,–,–,–,–,–,–,–,–,–
CC1=NNC(=O)N(/N=C/c2cccnc2)C1,inactive,inactive,inactive,inactive,inactive,inactive,inactive,inactive,inactive,inactive,–,–,–,–,–,–,–,–,–
CCOP(=O)(SC(C)CC)N1CCSC1=O (stereo unspecified),inactive,inactive,inactive,inactive,inactive,inactive,inactive,–,inactive,inactive,25.6 µM (active),–,–,–,–,–,–,–,–
CCOP(=S)(OCC)Oc1ccc2c(C)c(Cl)c(=O)oc2c1,inactive,–,inactive,inactive,inactive,–,inactive,–,inactive,–,74.7 µM (active),–,29.4 µM (active),50 µM (active),21.5 µM (active),–,–,–,–
COc1cccc(C(=O)NN(C(=O)c2cc(C)cc(C)c2)C(C)(C)C)c1C,inactive,inactive,inactive,inactive,inactive,inactive,inactive,inactive,inactive,inactive,–,–,–,–,–,–,–,–,–
COc1cc(OC)nc(Sc2cccc(Cl)c2C(=O)O)n1,inactive,inactive,inactive,inactive,inactive,inactive,inactive,inactive,inactive,inactive,–,–,–,–,–,–,–,–,–
CCOP(=S)(OCC)Oc1ccc([N+](=O)[O-])cc1,inactive,inactive,inactive,–,–,inactive,inactive,inactive,–,inactive,–,1.48 µM (active),–,–,–,–,–,–,–
CN1COCN(Cc2cnc(Cl)s2)C1=N[N+](=O)[O-],inactive,inactive,inactive,inactive,inactive,inactive,inactive,inactive,inactive,inactive,–,–,–,–,–,–,–,–,–
CCC(CC)Nc1c([N+](=O)[O-])cc(C)c(C)c1[N+](=O)[O-],inactive,inactive,inactive,inactive,inactive,–,inactive,inactive,inactive,inactive,–,–,50 µM (active),–,–,–,–,–,–
CCOC(=O)CC(SP(=O)(OC)OC)C(=O)OCC (stereo unspecified),inactive,inactive,inactive,inactive,inactive,inactive,inactive,inactive,inactive,inactive,–,–,–,–,–,–,–,–,–
